A number with no mark means an inactive call. For some of these results: Potency and affinity values are given separately. The source made the active and inactive calls. Unless noted, the rule behind the calls is not given here.

Here are results for 20 molecules from PubChem BioAssay.

The nature of experiment [1]: antimalarial activity against Dd2 strain (AID 2302;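 active = growth inhibition above 50% at the single 2 µM test dose, taken to imply half-maximal potency below 2 µM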;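 note: 0% = DMSO untreated growth and 100% = chloroquine plus artemisinin killed control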). The following applies: P. falciparum Dd2 in RBCs, LDH growth readout, 72 h; at 2 µM; stronger effect = higher value.
A short description of experiment [2]: HepG2 cytotoxicity, primary screen, cytotoxicity control for P. falciparum antimalarial project, cell-based, ATP luminescence (AID 2303;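 active = inhibition above 50%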;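 note: 0% = DMSO wells and 100% = digitonin-killed cells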). The following applies: HepG2 viability, 24-48 h, at 10 µM, stronger effect = higher value.
Experiment [3] has as its target L-lactate dehydrogenase (Plasmodium falciparum (isolate CDC / Honduras)) (UniProt Q27743). In words: PfLDH activity inhibition – cell lysate, 3D7 strain, counter-screen for P. falciparum growth inhibition project (AID 2304).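 Note: 0% = vehicle and 100% = reference inhibitor.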 The following applies: P. falciparum 3D7 crude extract, LDH APAD/NBT absorbance; at 2 µM; stronger effect = higher value.
A short description of experiment [4]: inhibition of 3D7 malaria parasite growth – strain 3D7 (AID 2306).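 Note: 0% = DMSO wells and 100% = chloroquine plus artemisinin control wells.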 The following applies: P. falciparum 3D7 erythrocytic growth, LDH absorbance, 72 h; at 2 µM; stronger effect = higher value.
The target of experiment [5] is Calcium-dependent protein kinase 1 (Plasmodium falciparum (isolate 3D7)) (UniProt P62344). In words: PfCDPK1 kinase inhibitors, biochemical, TCAMS library (AID 1159585; cut-off not given, nearly all actives have IC50 up to about 0.98 µM;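 note: inhibitors leave more ATP so luminescence rises with inhibition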). The following applies: recombinant PfCDPK1, Kinase-Glo ATP depletion luminescence. (In general: Kinase-Glo reads ATP consumption through a luciferase reaction.)
The target of experiment [6] is Plasmodium falciparum protein kinase 6 (PK6, PF3D7_1337100) (UniProt Q8IDW1). Kind of experiment: PfPK6 kinase inhibitors, biochemical, TCAMS library (AID 1159586). The following applies: recombinant PfPK6, Kinase-Glo ATP depletion luminescence.
Experiment [7] addresses Protein kinase 7 (PK7), Plasmodium falciparum 3D7 (PF3D7_0213400) (UniProt Q7YTF7). In words: inhibition of Plasmodium PK7 catalytic activity – biochemical, TCAMS antimalarial set, Kinase-Glo luminescence (AID 1159587). The following applies: recombinant PfPK7, Kinase-Glo ATP depletion luminescence.
Experiment [8] has as its target Calcium-dependent protein kinase 4 (Plasmodium falciparum (isolate 3D7)) (UniProt Q8IBS5). In words: PfCDPK4 kinase inhibitors, biochemical, TCAMS library (AID 1159588; cut-off not given, nearly all actives have IC50 up to about 0.91 µM). The following applies: recombinant PfCDPK4, Kinase-Glo ATP depletion luminescence.

Chain of L-lactate dehydrogenase (Plasmodium falciparum (isolate CDC / Honduras)) (Q27743 whole entry, looked up): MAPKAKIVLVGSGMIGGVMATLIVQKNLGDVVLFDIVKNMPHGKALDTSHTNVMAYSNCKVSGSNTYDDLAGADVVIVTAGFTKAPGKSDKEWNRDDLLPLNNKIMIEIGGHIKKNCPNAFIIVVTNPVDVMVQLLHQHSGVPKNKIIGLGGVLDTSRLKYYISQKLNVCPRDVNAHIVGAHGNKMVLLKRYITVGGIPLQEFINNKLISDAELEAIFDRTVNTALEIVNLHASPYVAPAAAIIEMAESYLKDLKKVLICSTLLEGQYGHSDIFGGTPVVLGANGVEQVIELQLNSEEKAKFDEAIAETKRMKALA
Chain of Calcium-dependent protein kinase 1 (Plasmodium falciparum (isolate 3D7)) (P62344 whole entry, looked up): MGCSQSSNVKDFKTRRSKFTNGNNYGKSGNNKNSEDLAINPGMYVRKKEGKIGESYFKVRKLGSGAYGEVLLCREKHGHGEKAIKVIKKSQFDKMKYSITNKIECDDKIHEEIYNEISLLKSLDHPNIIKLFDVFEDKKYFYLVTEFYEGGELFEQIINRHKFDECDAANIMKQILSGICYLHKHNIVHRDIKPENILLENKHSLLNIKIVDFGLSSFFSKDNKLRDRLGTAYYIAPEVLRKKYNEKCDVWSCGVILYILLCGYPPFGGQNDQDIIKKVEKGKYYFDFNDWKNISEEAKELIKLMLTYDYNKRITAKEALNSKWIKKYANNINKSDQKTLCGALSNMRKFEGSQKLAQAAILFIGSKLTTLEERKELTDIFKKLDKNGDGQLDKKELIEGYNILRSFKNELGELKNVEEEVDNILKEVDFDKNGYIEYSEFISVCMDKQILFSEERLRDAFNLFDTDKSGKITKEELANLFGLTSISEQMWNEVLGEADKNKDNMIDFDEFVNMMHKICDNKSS
Chain of Plasmodium falciparum protein kinase 6 (PK6, PF3D7_1337100) (Q8IDW1 1-305): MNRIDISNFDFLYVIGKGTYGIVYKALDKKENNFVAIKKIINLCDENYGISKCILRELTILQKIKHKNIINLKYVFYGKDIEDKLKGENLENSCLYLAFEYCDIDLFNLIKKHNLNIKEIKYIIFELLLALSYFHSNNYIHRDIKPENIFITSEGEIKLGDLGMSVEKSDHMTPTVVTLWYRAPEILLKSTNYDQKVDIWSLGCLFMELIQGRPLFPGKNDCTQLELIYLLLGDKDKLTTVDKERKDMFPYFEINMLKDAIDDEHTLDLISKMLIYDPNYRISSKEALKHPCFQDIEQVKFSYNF
Chain of Calcium-dependent protein kinase 4 (Plasmodium falciparum (isolate 3D7)) (Q8IBS5 whole entry, looked up): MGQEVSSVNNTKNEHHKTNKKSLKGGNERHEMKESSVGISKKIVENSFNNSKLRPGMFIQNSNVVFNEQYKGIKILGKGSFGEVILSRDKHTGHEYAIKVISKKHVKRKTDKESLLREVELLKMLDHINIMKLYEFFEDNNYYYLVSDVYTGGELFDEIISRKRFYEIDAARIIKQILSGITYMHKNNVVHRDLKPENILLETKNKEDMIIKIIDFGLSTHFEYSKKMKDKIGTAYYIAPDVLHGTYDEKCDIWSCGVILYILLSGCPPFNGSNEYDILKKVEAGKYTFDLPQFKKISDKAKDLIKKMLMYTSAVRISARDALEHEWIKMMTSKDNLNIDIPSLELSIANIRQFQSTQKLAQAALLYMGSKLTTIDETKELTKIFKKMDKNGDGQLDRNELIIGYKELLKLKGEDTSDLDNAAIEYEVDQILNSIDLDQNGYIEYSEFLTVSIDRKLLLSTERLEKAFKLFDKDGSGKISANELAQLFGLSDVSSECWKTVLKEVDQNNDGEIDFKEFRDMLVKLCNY
Chain of Protein kinase 7 (PK7), Plasmodium falciparum 3D7 (PF3D7_0213400) (Q7YTF7 1-343): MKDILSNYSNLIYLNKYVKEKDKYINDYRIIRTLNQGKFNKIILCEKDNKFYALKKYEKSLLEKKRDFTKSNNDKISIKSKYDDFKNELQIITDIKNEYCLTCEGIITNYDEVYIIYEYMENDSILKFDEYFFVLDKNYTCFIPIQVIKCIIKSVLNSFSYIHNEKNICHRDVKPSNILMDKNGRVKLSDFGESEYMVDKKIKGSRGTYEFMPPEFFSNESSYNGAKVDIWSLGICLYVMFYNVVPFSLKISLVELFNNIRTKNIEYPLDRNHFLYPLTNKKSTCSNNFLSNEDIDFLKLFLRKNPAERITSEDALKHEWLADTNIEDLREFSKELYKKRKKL

On to `CCCNC(=O)C1Cc2c([nH]c3ccc(Br)cc23)C2(CCN(CCc3ccccc3)CC2)N1` (stereo not given), for which the growth inhibition is 49% in experiment [1] and 99% (active) in experiment [4]. Besides, the inhibition (commonly the drop in the measured response relative to a control, in per cent) is 16% in experiment [2] and -8% in experiment [3]. For the same molecule, the outcome in experiment [5], in experiment [6], in experiment [7] and in experiment [8] was inactive.
As to `Cc1cccc2[nH]c(-c3cccc(-c4cccc(CNC(C)C)c4)c3)nc12`, the growth inhibition in experiment [1] was 98% (active); in experiment [4] it was 102% (active). For the same molecule, the inhibition in experiment [2] is 29%; in experiment [3], -4%. The outcome in experiment [5], in experiment [6], in experiment [7] and in experiment [8] was inactive.
Regarding `Cc1csc2nc(-c3ccccn3)nc(Nc3ccncn3)c12`, the results for the growth inhibition in experiment [1] and in experiment [4] were 85% (active) and 97% (active), respectively. Further, the values for the inhibition in experiment [2] and in experiment [3] were 47% and -3%, respectively. For the same molecule, the result in experiment [5], in experiment [6], in experiment [7] and in experiment [8] was inactive.
Consider `COc1ccc(CNc2ccnc3cc(OC)ccc23)cc1`, for which the growth inhibition in experiment [1] is 74% (active); in experiment [4], 100% (active). Also, the inhibition was 7% in experiment [2] and -7% in experiment [3]. The result in experiment [5], in experiment [6], in experiment [7] and in experiment [8] was inactive.
As to `O=C(C=Cc1ccc(Cl)c(Cl)c1)NCCCCCN1CCCC(CCCNC(=O)c2cccs2)C1` (stereo not given), the results for the growth inhibition in experiment [1] and in experiment [4] were 0% and 89% (active), respectively. Besides, the inhibition in experiment [2] is 24%; in experiment [3], 1%. The outcome in experiment [5], in experiment [6], in experiment [7] and in experiment [8] was inactive.
As for `CC(C)CN1CCN(CCNc2c3ccccc3nc3ccccc23)CC1`, the growth inhibition was 79% (active) in experiment [1] and 97% (active) in experiment [4]. In addition, the inhibition in experiment [2] was 26%; in experiment [3], 0%. Moreover, the outcome in experiment [5], in experiment [6], in experiment [7] and in experiment [8] was inactive.
On to `NC(=O)c1ccsc1NC(=O)CNC(c1ccccc1)c1ccccc1`, for which the growth inhibition is 37% in experiment [1] and 88% (active) in experiment [4]. Besides, the inhibition in experiment [2] is 8%; in experiment [3] it was 3%. The outcome in experiment [5], in experiment [6], in experiment [7] and in experiment [8] was inactive.
As for `CC(=O)Nc1ccc(C(=O)Nc2cccc(-c3cccc(-c4nc5ccccc5[nH]4)c3)c2)cn1`, the growth inhibition in experiment [1] is 100% (active); in experiment [4], 101% (active). Further, the figures for the inhibition in experiment [2] and in experiment [3] were 3% and -2%, respectively. The outcome in experiment [5], in experiment [6], in experiment [7] and in experiment [8] was inactive.
On to `CCN(CCCN1CCCCC1)c1cc(C)nc(Nc2ccc(Cl)cc2)n1`, for which the growth inhibition in experiment [1] was 82% (active); in experiment [4], 101% (active). The results for the inhibition in experiment [2] and in experiment [3] were 23% and -2%, respectively. For the same molecule, the result in experiment [5], in experiment [6], in experiment [7] and in experiment [8] was inactive.
For the molecule `COc1ccc(-c2ccc(NC(=O)c3ccc(C#N)cc3)c(F)c2)cc1CN(C)CCN(C)C`, the growth inhibition in experiment [1] was 0%; in experiment [4], 88% (active). Also, the inhibition in experiment [2] is 24%; in experiment [3], -4%. The outcome in experiment [5], in experiment [6], in experiment [7] and in experiment [8] was inactive.
With `CC(C)(C)c1ccccc1OC(=O)c1ccccc1`, the figures for the growth inhibition in experiment [1] and in experiment [4] were 2% and 95% (active), respectively. Besides, the inhibition in experiment [2] was -4%; in experiment [3] it was 0%. Further, the outcome in experiment [5], in experiment [6], in experiment [7] and in experiment [8] was inactive.
For the molecule `COc1ccc(-c2c(-c3ccc(OCc4ccccc4)cc3O)n[nH]c2C(F)(F)F)cc1`, the growth inhibition was 57% (active) in experiment [1] and 93% (active) in experiment [4]. The inhibition is 49% in experiment [2] and 2% in experiment [3]. The result in experiment [5], in experiment [6], in experiment [7] and in experiment [8] was inactive.
As for `CCN1CCN(c2cc(C)c3cc(NC(=O)c4cccc(OC)c4)ccc3n2)CC1`, the growth inhibition in experiment [1] is 15%; in experiment [4], 99% (active). Also, the results for the inhibition in experiment [2] and in experiment [3] were 5% and 3%, respectively. Also, the result in experiment [5], in experiment [6], in experiment [7] and in experiment [8] was inactive.
For the molecule `O=C(c1ccccc1)N1COCC(CCN2CCC(N3CCCC3)CC2)(c2ccc(Cl)c(Cl)c2)C1` (stereo not given), the growth inhibition was 9% in experiment [1] and 83% (active) in experiment [4]. For the same molecule, the inhibition in experiment [2] is 18%; in experiment [3], 0%. Besides, the result in experiment [5], in experiment [6], in experiment [7] and in experiment [8] was inactive.
Turning to `COc1ccc(S(=O)(=O)N(c2cc(Br)cc3c2OCC3)S(=O)(=O)c2ccc(OC)c(N3CCN(C)CC3)c2)cc1N1CCN(C)CC1`, the growth inhibition in experiment [1] is 98% (active); in experiment [4], 81% (active). Further, the inhibition is 67% (active) in experiment [2] and -8% in experiment [3]. Further, the outcome in experiment [5], in experiment [6], in experiment [7] and in experiment [8] was inactive.
With `N=C(N)c1ccc(NN=Cc2ccc(Oc3ccc(C(=N)N)cc3)cc2)cc1`, the growth inhibition in experiment [1] was 100% (active); in experiment [4], 99% (active). Besides, the values for the inhibition in experiment [2] and in experiment [3] were 18% and 0%, respectively. Moreover, the result in experiment [5], in experiment [6], in experiment [7] and in experiment [8] was inactive.
As for `Nc1ncc(-c2ccc(F)cc2)cc1-c1nc2ccc(Cl)cc2[nH]1`, the growth inhibition is 44% in experiment [1] and 99% (active) in experiment [4]. Moreover, the inhibition is 45% in experiment [2] and 0% in experiment [3]. For the same molecule, the result in experiment [5], in experiment [6], in experiment [7] and in experiment [8] was inactive.
Take `COc1ccc2c(c1)OC(C)(C)CC2=NOS(=O)(=O)c1ccc(C)cc1`: the growth inhibition in experiment [1] was 12%; in experiment [4], 97% (active). For the same molecule, the inhibition in experiment [2] is 10%; in experiment [3] it was 4%. The result in experiment [5], in experiment [6], in experiment [7] and in experiment [8] was inactive.
For `Cc1cc(C)c(NC(=O)N2CCCN(CCCCCNC(=O)/C=C/c3ccc(Cl)c(Cl)c3)CC2)c(C)c1`, the growth inhibition was -1% in experiment [1] and 91% (active) in experiment [4]. For the same molecule, the values for the inhibition in experiment [2] and in experiment [3] were 12% and 3%, respectively. For the same molecule, the outcome in experiment [5], in experiment [6], in experiment [7] and in experiment [8] was inactive.
Regarding `CCOc1cc(C(=O)NCCCN2CCN(c3cccc(Cl)c3)CC2)ccc1-c1nc2cc(Cl)c(F)cc2[nH]1`, the growth inhibition in experiment [1] is 19%; in experiment [4], 96% (active). Also, the inhibition in experiment [2] was 16%; in experiment [3], 7%. The result in experiment [5], in experiment [6], in experiment [7] and in experiment [8] was inactive.
